Screening data as filed in PubChem BioAssay.
Hits are enriched below; roughly 2.1% of the tested compounds scored in any of these assays.
mut p53 react: re-activators of the mutant p53 pathway; SW480 PUMA-promoter luciferase, p53 mutant reactivation; AID 624151; activation, % at 9.98 µM; 28,000 tested, 1.5% active; in the data active means activation above about 52%
ID4 SMM: binds human ID4 protein on microarray; P47928; 31,000 tested, 1.2% active; small molecule microarray, Flag-ID4 binding, fluorescence F/B; AID 624137; calls only; call rule not given here;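 further: a binder raises fluorescence above local background on the spot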
Target sequence (P47928 whole entry, looked up): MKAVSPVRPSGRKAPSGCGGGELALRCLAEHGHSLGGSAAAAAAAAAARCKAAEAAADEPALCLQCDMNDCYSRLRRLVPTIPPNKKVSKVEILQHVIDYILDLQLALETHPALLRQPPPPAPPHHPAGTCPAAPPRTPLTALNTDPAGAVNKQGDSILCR
STK33 kin inh: inhibitors of human STK33 kinase. Q9BYT3. AID 2322. inhibition, % at 12.5 µM. 27,000 tested, 0.44% active. ADP-Glo luminescence, MBP substrate; in the data active means inhibition above about 20%
* marks the source's active call; other numbers are inactive results.

For O=C(COc1ccc2ccccc2c1Br)NCc1ccccn1 the results were mut p53 react 96*, ID4 SMM inactive and STK33 kin inh -1.
C[C@H](CO)N1C[C@H](C)[C@@H](CN(C)C(=O)Nc2ccc(C(F)(F)F)cc2)Oc2c(NC(=O)Nc3cccc4ccccc34)cccc2C1=O was read as mut p53 react 7 and ID4 SMM inactive.
CCc1ccccc1OCC(=O)Nc1cc(OC)ccc1OC was read as mut p53 react 93*, ID4 SMM inactive and STK33 kin inh 0.
For COC(=O)c1ccc(COc2ccc3c(c2)oc(=O)c2cc(OC)ccc23)o1 the results were mut p53 react 5, ID4 SMM inactive and STK33 kin inh 6.
`C[C@@H]1CN([C@@H](C)CO)C(=O)c2cc(NS(C)(=O)=O)ccc2O[C@@H](C)CCCCO[C@H]1CN(C)S(=O)(=O)c1cccs1` gave mut p53 react 0 and ID4 SMM active.
Cc1ccc2c(c1)c1nnc(SCCN3CCCCC3)nc1n2C was read as mut p53 react -2, ID4 SMM inactive and STK33 kin inh 3.
For C[C@H](CO)N1C[C@H](C)[C@@H](CN(C)C(=O)c2ccncc2)Oc2cc(C3=CCCC3)ccc2S1(=O)=O the results were mut p53 react 10 and ID4 SMM active.
CN1CCN(C2=Cc3ccccc3Oc3ccc(Cl)cc32)CC1 was read as ID4 SMM inactive and STK33 kin inh -1.
`C[C@H](CO)N1C[C@H](C)[C@@H](CN(C)Cc2ccccc2)OCc2ccccc2-c2ccccc2C1=O` gave ID4 SMM inactive.
`C[C@H](CO)N1C[C@H](C)[C@H](CN(C)Cc2ccccc2)Oc2ncc(C#Cc3ccccn3)cc2C1=O` gave ID4 SMM inactive.
`C[C@@H]1CCCCO[C@@H](CN(C)Cc2ccncc2)[C@H](C)CN([C@H](C)CO)C(=O)c2cc(NC(=O)Nc3ccccc3)ccc2O1` gave mut p53 react -10 and ID4 SMM active.
COc1ccc(C2CC(=O)Oc3cc(O)cc(O)c32)cc1 (stereo unspecified) was read as mut p53 react -2, ID4 SMM inactive and STK33 kin inh 0.
`Cc1ccc(-c2ccc(CCC(=O)O)n2-c2ccc(N(C)C)cc2)cc1` gave mut p53 react 9, ID4 SMM inactive and STK33 kin inh -9.
For CNC[C@@H]1Oc2ncc(-c3ccc(C#N)cc3)cc2C(=O)N([C@H](C)CO)C[C@@H]1C the results were mut p53 react 3 and ID4 SMM active.
`COc1ccc(S(=O)(=O)N(C)C[C@@H]2Oc3ccc(NS(=O)(=O)c4ccccc4)cc3CC(=O)N([C@H](C)CO)C[C@H]2C)cc1` gave STK33 kin inh -1.
For O=C(O)CCNC(=O)c1ccccc1 the results were ID4 SMM inactive and STK33 kin inh 1.
CC(C)n1cnc2c(NCc3ccccc3)nc(NCCO)nc21 was read as mut p53 react 92*, ID4 SMM inactive and STK33 kin inh 35*.
C[C@H]1CN([C@@H](C)CO)C(=O)CCCn2cc(nn2)CO[C@@H]1CN(C)Cc1ccccc1C(=O)O was read as STK33 kin inh 5.
For CCCc1cc(=O)[nH]c(Nc2nc(C)c3ccc(OC)cc3n2)n1 the results were mut p53 react 33, ID4 SMM inactive and STK33 kin inh -4.
`Cc1ccc2nc(Nc3nc(CSc4nnc(C)s4)cc(=O)[nH]3)nc(C)c2c1` gave mut p53 react 54*, ID4 SMM inactive and STK33 kin inh 0.
For COc1ccc([Si](C)(C)[C@@H]2[C@@H](CCO)O[C@]3(C(=O)N(Cc4ccc(N5CCOC5=O)cc4)c4ccccc43)[C@H]2C)cc1 the results were STK33 kin inh 20*.
Screening CC(C)(C)c1cc(/C=C(\C#N)C(N)=S)cc(C(C)(C)C)c1O returned mut p53 react -70, ID4 SMM inactive and STK33 kin inh 12.
Screening O=S(=O)(NCc1csc2ccc(Cl)cc12)c1cc(S(=O)(=O)c2ccccc2)cs1 returned mut p53 react 5 and ID4 SMM inactive.
